# Laboratory results as given in publication PMC11062922 (Nature Chemical Biology, 2023).
# Where two headings read alike, the source gives them in different places.
# What was measured:
# Design in all cases: species or system human, MV4-11 + K-562 + COLO205 + SK-N-BE2 + OVCAR-8
# AURKB = details: read-out: apparent Kd, compound concentrations: 100 nM and 1000 nM (sheet 'Samples'), n = 1
# BMPR2 = details: read-out: apparent Kd; compound concentrations:100 nM and 1000 nM (sheet 'Samples'); n = 1
# JAK2 = details: read-out: apparent Kd; compound concentrations:100 nM and 1000 nM (sheet 'Samples'); n = 1
# PRKX = details: read-out: apparent Kd; compound concentrations:100 nM and 1000 nM (sheet 'Samples'); n = 1
# ROCK2 = details: read-out: apparent Kd; compound concentrations:100 nM and 1000 nM (sheet 'Samples'); n = 1
# EGFR = details: read-out: apparent Kd; compound concentrations: 100 nM and 1000 nM (sheet 'Samples'), CATDS: 0.10899892771168; n = 1
# HSP90B1 = details: read-out: apparent Kd; compound concentrations:100 nM and 1000 nM (sheet 'Samples'); n = 1
# MAP2K2 = details: read-out: apparent Kd; compound concentrations:100 nM and 1000 nM (sheet 'Samples'); n = 1
# MAP2K5 = details: read-out: apparent Kd; compound concentrations:100 nM and 1000 nM (sheet 'Samples'); n = 1
# PTK6 = details: read-out: apparent Kd; compound concentrations:100 nM and 1000 nM (sheet 'Samples'); n = 1
# RET = details: read-out: apparent Kd; compound concentrations:100 nM and 1000 nM (sheet 'Samples'); n = 1
# BUB1 = details: read-out: apparent Kd, compound concentrations: 100 nM and 1000 nM (sheet 'Samples'), n = 1
# MAPK11 = details: read-out: apparent Kd; compound concentrations: 100 nM and 1000 nM (sheet 'Samples'), CATDS: 0.164145076514569; n = 1
# MAPK14 = details: read-out: apparent Kd, compound concentrations: 100 nM and 1000 nM (sheet 'Samples'), n = 1
# MAPKAPK2 = details: read-out: apparent Kd, compound concentrations: 100 nM and 1000 nM (sheet 'Samples'), n = 1
# PIK3CD = details: read-out: apparent Kd; compound concentrations: 100 nM and 1000 nM (sheet 'Samples'), CATDS: 0.38142915880681; n = 1
# CIT = details: read-out: apparent Kd; compound concentrations: 100 nM and 1000 nM (sheet 'Samples'), CATDS: 0.144210490801775; n = 1
# CSNK1D = details: read-out: apparent Kd; compound concentrations: 100 nM and 1000 nM (sheet 'Samples'), CATDS: 0.10890792541592099; n = 1
# GAK = details: read-out: apparent Kd; compound concentrations: 100 nM and 1000 nM (sheet 'Samples'), CATDS: 0.122345585139645; n = 1
# MAPK10 = details: read-out: apparent Kd; compound concentrations: 100 nM and 1000 nM (sheet 'Samples'), CATDS: 0.135593379838652; n = 1
# MAPK9 = details: read-out: apparent Kd; compound concentrations: 100 nM and 1000 nM (sheet 'Samples'), CATDS: 0.122740421728674; n = 1
# BMP2K = details: read-out: apparent Kd; compound concentrations:100 nM and 1000 nM (sheet 'Samples'); n = 1
# CDC42BPA = details: read-out: apparent Kd; compound concentrations:100 nM and 1000 nM (sheet 'Samples'); n = 1
# CDC42BPB = details: read-out: apparent Kd; compound concentrations:100 nM and 1000 nM (sheet 'Samples'); n = 1
# CDC42BPG = details: read-out: apparent Kd; compound concentrations:100 nM and 1000 nM (sheet 'Samples'); n = 1
# PKN1 = details: read-out: apparent Kd; compound concentrations:100 nM and 1000 nM (sheet 'Samples'); n = 1
# PKN2 = details: read-out: apparent Kd; compound concentrations:100 nM and 1000 nM (sheet 'Samples'); n = 1
# PRKACA = details: read-out: apparent Kd; compound concentrations:100 nM and 1000 nM (sheet 'Samples'); n = 1
# PRKACB = details: read-out: apparent Kd; compound concentrations:100 nM and 1000 nM (sheet 'Samples'); n = 1
# PRKG1 = details: read-out: apparent Kd; compound concentrations:100 nM and 1000 nM (sheet 'Samples'); n = 1
# ROCK1 = details: read-out: apparent Kd; compound concentrations:100 nM and 1000 nM (sheet 'Samples'); n = 1
# RPS6KB1 = details: read-out: apparent Kd; compound concentrations:100 nM and 1000 nM (sheet 'Samples'); n = 1
smiles,measurement,setting,value
Cn1ccc2ncnc(Oc3ccc(Nc4nc5ccccc5[nH]4)cc3)c21 [TPKI-72],potency estimated from few doses,AURKB; CATDS: 1,617 nM
CC1=C(C(=O)Nc2ccc3[nH]ncc3c2)C(c2ccc3ccccc3c2)CC(=O)N1 (centres unmarked) [GSK270822A],potency estimated from few doses,BMPR2,2080 nM
same,potency estimated from few doses,JAK2,754 nM
same,potency estimated from few doses,PRKX,1630 nM
same,potency estimated from few doses,ROCK2,67.9 nM
COc1cc2c(Nc3ccc(NC(=O)c4ccccc4)cc3)ncnc2cc1OCCCN1CCOCC1 [GSK301329A],potency estimated from few doses,AURKB; CATDS: 0.55138330390134005,50.7 nM
same,potency estimated from few doses,EGFR,1470 nM
same,potency estimated from few doses,HSP90B1,1090 nM
same,potency estimated from few doses,MAP2K2,1940 nM
same,potency estimated from few doses,MAP2K5,238 nM
same,potency estimated from few doses,PTK6,487 nM
same,potency estimated from few doses,RET,1450 nM
Cc1cc(N2CCC(NS(=O)(=O)c3ccc(F)cc3)CC2)nc(Nc2cccc(C#N)c2)n1.O=C(O)C(F)(F)F [GSK1653537A],potency estimated from few doses,BUB1; CATDS: 0.134254488051117,1700 nM
same,potency estimated from few doses,MAPK11,822 nM
same,potency estimated from few doses,MAPK14; CATDS: 0.28659928881312002,232 nM
same,potency estimated from few doses,MAPKAPK2; CATDS: 0.18697262000238801,573 nM
same,potency estimated from few doses,PIK3CD,144 nM
Fc1ccc(-c2nn3c(OCC(F)(F)F)cccc3c2-c2ccncc2)cc1 [GW514784X],potency estimated from few doses,BUB1; CATDS: 0.17934012366879401,448 nM
same,potency estimated from few doses,CIT,646 nM
same,potency estimated from few doses,CSNK1D,1160 nM
same,potency estimated from few doses,GAK,890 nM
same,potency estimated from few doses,MAPK10,725 nM
same,potency estimated from few doses,MAPK14; CATDS: 0.115463865520786,1010 nM
same,potency estimated from few doses,MAPK9,884 nM
same,potency estimated from few doses,MAPKAPK2; CATDS: 0.10049167184689101,1420 nM
Cl.Cl.NC[C@H](CC1CCCCC1)NC(=O)c1cc(Br)c(-c2ccnc3[nH]ccc23)s1.NC[C@H](CC1CCCCC1)NC(=O)c1cc(Br)c(-c2ccnc3[nH]ccc23)s1 [GSK1581427A],potency estimated from few doses,BMP2K,106 nM
same,potency estimated from few doses,CDC42BPA,119 nM
same,potency estimated from few doses,CDC42BPB,45.2 nM
same,potency estimated from few doses,CDC42BPG,13.7 nM
same,potency estimated from few doses,PKN1,1690 nM
same,potency estimated from few doses,PKN2,2310 nM
same,potency estimated from few doses,PRKACA,20.9 nM
same,potency estimated from few doses,PRKACB,40.2 nM
same,potency estimated from few doses,PRKG1,10.8 nM
same,potency estimated from few doses,PRKX,513 nM
same,potency estimated from few doses,ROCK1,53.6 nM
same,potency estimated from few doses,ROCK2,51.1 nM
same,potency estimated from few doses,RPS6KB1,481 nM
